In PubChem BioAssay AID2553 (Johns Hopkins Ion Channel Center, 2010):
Hit rate of the full screen: of about 310,000 compounds, about 3,300 (1.1%) were called active.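 The calls were made as follows: active = B-score under library mean minus 3 SD, initial fluorescence not abnormally high, positive integrated signal ratio; inactive = the rest.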 What follows is part of a selection rich in actives, with near analogues and random picks from the rest.

Biological target: Short transient receptor potential channel 6 (Mus musculus) (UniProt Q61143)
Test: mouse TRPC6 channel inhibitors, primary screen, cell-based, HEK293, membrane potential dye (AID 2553);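 as to B-score: B-score derived from integrated fluorescence ratio over the kinetic read; more negative B-score means stronger inhibition of depolarization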
Details: ACh-evoked depolarization, at 10 µM; hits give low values

Sequence of Short transient receptor potential channel 6 (Mus musculus) (Q61143 whole entry, looked up): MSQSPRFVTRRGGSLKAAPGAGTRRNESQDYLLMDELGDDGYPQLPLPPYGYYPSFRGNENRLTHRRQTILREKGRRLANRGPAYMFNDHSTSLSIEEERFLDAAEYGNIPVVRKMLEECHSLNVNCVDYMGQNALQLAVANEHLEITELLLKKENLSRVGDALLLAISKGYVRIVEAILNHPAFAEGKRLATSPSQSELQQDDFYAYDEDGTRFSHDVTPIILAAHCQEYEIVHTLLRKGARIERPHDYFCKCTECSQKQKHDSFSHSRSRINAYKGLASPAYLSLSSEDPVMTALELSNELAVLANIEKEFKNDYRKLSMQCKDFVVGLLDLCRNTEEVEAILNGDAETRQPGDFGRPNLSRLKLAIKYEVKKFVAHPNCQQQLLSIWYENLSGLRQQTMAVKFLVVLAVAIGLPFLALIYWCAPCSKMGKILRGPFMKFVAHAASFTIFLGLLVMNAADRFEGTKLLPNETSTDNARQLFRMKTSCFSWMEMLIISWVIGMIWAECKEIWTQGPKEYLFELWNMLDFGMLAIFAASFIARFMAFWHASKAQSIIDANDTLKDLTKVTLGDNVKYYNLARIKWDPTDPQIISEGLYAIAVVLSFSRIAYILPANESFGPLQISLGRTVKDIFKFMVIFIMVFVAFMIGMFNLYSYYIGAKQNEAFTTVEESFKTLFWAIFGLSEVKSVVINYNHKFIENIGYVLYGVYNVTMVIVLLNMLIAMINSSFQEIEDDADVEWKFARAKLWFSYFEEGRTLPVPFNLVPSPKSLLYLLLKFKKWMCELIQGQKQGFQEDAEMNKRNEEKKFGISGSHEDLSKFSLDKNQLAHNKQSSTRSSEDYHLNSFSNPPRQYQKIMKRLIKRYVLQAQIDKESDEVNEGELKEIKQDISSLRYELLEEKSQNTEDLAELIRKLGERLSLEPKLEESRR

Row | Structure (SMILES) | B-score
1 | CCCC(=O)C1CCN(Cc2ccccc2)CC1 | inactive
2 | O=C(CNCc1ccco1)Nc1cc(S(=O)(=O)N2CCOCC2)ccc1N1CCCC1 | inactive
3 | CCCCNC(=O)C1CCC(CNS(=O)(=O)c2ccc(NC(C)=O)cc2)CC1 (configuration not stated) | inactive
4 | COc1ccc(-c2ccc3nnc(SCC(=O)Nc4ccc(NC(C)=O)cc4)n3n2)cc1 | inactive
5 | O=C(Nc1cccc(Cl)c1)Nc1ccccc1NS(=O)(=O)c1cccs1 | -5.11 (active)
6 | COc1ccc(-c2cc(C(=O)N(C)Cc3ccccc3)c3ccccc3n2)cc1 | inactive
7 | Cc1ccc(S(=O)(=O)N(Cc2ccccc2)c2ccccn2)cc1[N+](=O)[O-] | inactive
8 | CC1(C)O[C@H]2CC(=O)OCC23[C@H]2CC[C@@]4(C)[C@H](c5ccoc5)OC(=O)[C@H]5O[C@]54[C@]2(C)C(=O)C[C@@H]13 (some centres not stated) | inactive
9 | COc1ccc(CNC(=O)c2cc3c(=O)n4ccccc4nc3n(CC3CCCO3)c2=N)cc1 (configuration not stated) | -7.34 (active)
10 | COc1c(C=O)c(CCN(C)C(=O)c2ccc(F)cc2)cc2c1OCO2 | inactive
11 | Cc1cc(O)c(C2(O)C(=O)Nc3ccccc32)cc1C (configuration not stated) | inactive
12 | CCOC(=O)N1CCC(O)(c2cc(C)c(C)cc2C)CC1 | -9.52 (active)
13 | C=CCOc1ccc(/C=C/C(=O)OCC(=O)NC2CCCCCC2)cc1 | inactive
14 | CC(=O)N1CCC(N(C(=O)Nc2ccc(Cl)cc2)C(C)C)CC1 | inactive
15 | O=C(O)c1ccc(S(=O)(=O)N2CCOCC2)o1 | inactive
16 | COc1ccc(-c2cc(C3CCN(c4ncccc4[N+](=O)[O-])CC3)[nH]n2)cc1 | inactive
17 | c1ccc(-c2cnc(CN3CCN(c4ccccc4)CC3)o2)cc1 | inactive
18 | O=C(CN1CCCCCC1)NCCN1C(=O)S/C(=C\c2ccccc2Cl)C1=O | -5 (active)
19 | Cc1nnc(SCC(=O)N2CCN(c3ccccc3)CC2)n1-c1ccccc1 | inactive
20 | COc1ccc([C@@H]2[C@@H]3C(=O)N(C(C)(C)C)C(=O)[C@@H]3[C@]3(Cc4ccccc4)C(=O)N(c4cccc(Br)c4)C(=O)N23)cc1 | inactive
21 | CC1=C[C@H]2Cc3cc(C)cc(C)c3S(=O)(=O)[C@@H]2C=C1 | inactive
22 | COc1cc(NC(=O)C2CC(c3ccccc3O)=NO2)c(OC)cc1Cl (configuration not stated) | inactive
23 | COc1ccccc1CCNC(=O)C(=O)NCCC1CCCCN1S(=O)(=O)c1cccs1 (configuration not stated) | inactive
24 | Cc1ccc2nc(Nc3ccccc3)cc(C)c2c1 | inactive
25 | CN=C1C=C/C(=N/N=c2\ccn(O)cc2C)C=C1C | inactive
26 | CC1=NN(c2ccccc2)C(=O)C1C(=O)c1ccc([N+](=O)[O-])cc1 (configuration not stated) | inactive

Row | Structure (SMILES) | B-score
27 | CCC(=O)NC(Nc1nc2ccc(C)cc2s1)(C(=O)OC)C(F)(F)F (configuration not stated) | inactive
28 | COc1ccc(C(=O)N/N=c2\oc3ccccc3cc2C(N)=O)cc1 | inactive
29 | CCOC(=O)N1CCN(C(=O)COc2ccc(Cl)cc2C)CC1 | inactive
30 | CCCCOc1ccc(NC(=O)[C@@H]2CCCN2C(=O)C2CCN(S(=O)(=O)c3ccc(C)cc3)CC2)cc1 | inactive
31 | O=C(CN(C(=O)CCC(=O)Nc1nccs1)c1ccc(F)cc1)NCc1ccc2c(c1)OCO2 | inactive
32 | COc1ccccc1/C=C/CN1CCC(CO)(Cc2ccccc2)CC1 | inactive
33 | CC(C)(C)c1cc(CN2CCN(CCC#N)CC2)cc(C(C)(C)C)c1O | inactive
34 | C=C(C)c1cccc(C(C)(C)NC(=O)NC2CCCC2)c1 | inactive
35 | O=S(=O)(c1ccc(Br)c2ccccc12)N1CCOCC1 | inactive
36 | C=CC1=C(C(=O)O)N2C(=O)[C@@H](NC(=O)/C(=N/OCC(=O)O)c3csc(N)n3)[C@H]2SC1 | inactive
37 | OCCN1CCN(C(=S)c2ccc(-c3ccccc3)cc2)CC1 | inactive
38 | CCOC(=O)N1CCC(NC(=O)CN2C(=O)COc3ccc(C(C)(C)C)cc32)CC1 | -7.85 (active)
39 | O=C(C1CCN(S(=O)(=O)Cc2ccccc2)CC1)N1CCCc2ccccc21 | -5.01 (active)
40 | O=c1c(-c2ccc(Cl)cc2)[n+]([O-])c2ccccc2n1OCc1nc2ccccc2[nH]1 | inactive
41 | Cc1cc(OCCCCOc2ccc(C#N)cc2)ccc1[N+](=O)[O-] | inactive
42 | Cc1ccccc1N1C(=O)C2ON(c3ccccc3)C(c3ccncc3)C2C1=O (configuration not stated) | inactive
43 | COc1ccc(Cc2nnc(SCC(=O)N(c3ccccc3)C(C)C)n(N)c2=O)cc1 | inactive
44 | O=C(NCc1ccc2c(c1)OCO2)c1c(O)nc2sccn2c1=O | inactive
45 | CCOC(=O)C1=NN(c2ccc(Cl)cc2)/C(=C/C2=NCCc3cc(OC)c(OC)cc32)S1 | -5.5 (active)
46 | Cn1c(=O)cc(OCCCC(=O)N2CCN(Cc3ccc4c(c3)OCO4)CC2)c2ccccc21 | inactive
47 | CCCCc1cc2c(s1)CCCC/C2=N/O | inactive
48 | CC(C)c1ccc(NC2CCCN(C(=O)c3ccncc3)C2)cc1 (configuration not stated) | inactive
49 | CN1CCN(C(=O)N2c3ccccc3CCc3ccccc32)CC1 | -6.16 (active)
50 | CCCCN=C(N)/C(C(=O)OCC)=C(\O)c1ccc(OC)cc1 | inactive
51 | CCOc1ccccc1N1CCN(C(=O)c2ccc3[nH]c(C)c(C)c3c2)CC1 | inactive
52 | CCc1c(O)nc(SCC(=O)Nc2ccccc2)n(C(C)CC)c1=O (configuration not stated) | inactive

Row | Structure (SMILES) | B-score
53 | O=C(O)C(c1ccccc1)C1(O)CCCCC1 (configuration not stated) | inactive
54 | Cc1ccc(-c2nc(CSCC(=O)NC3CCN(Cc4ccccc4)CC3)c(C)o2)cc1 | inactive
55 | CCCC(C)C(=O)NCc1ccncc1 (configuration not stated) | inactive
56 | O=C(CSc1nnnn1C1CCCC1)N1CCCCC1 | inactive
57 | CCOC(=O)c1cc2c(n(-c3ccc(C)cc3)c1=O)CCCC2=O | inactive
58 | COc1ccc(CCN2C(=O)CC(N3CCC(C(N)=O)CC3)C2=O)cc1OC (configuration not stated) | inactive
59 | CC(=O)c1ccc(N2Cc3ccccc3C2)cc1 | inactive
60 | Cc1cc(=O)cc(C)n1-c1ccc(Cl)c(Cl)c1 | inactive
61 | CCCCc1nc(NCc2ccccc2)c(C#N)c2c1CCCC2 | inactive
62 | Cc1cccc(-[n+]2c(-c3cccc(Br)c3)[nH]c3nc4ccccc4nc32)c1 | -6.45 (active)
63 | CCC(C)(C)NC(=O)CN(C(=O)CCC(=O)Nc1cc(C)ccn1)c1ccc2c(c1)OCCO2 | inactive
64 | CCCCn1c(=O)c(C(C)=O)c(O)c2ccccc21 | inactive
65 | Oc1c(Cl)cc(Cl)c(Cl)c1Cc1c(O)c(Cl)cc(Cl)c1Cl | -7.71 (active)
66 | COc1ccccc1CN1CCN(C(c2ccccc2)c2ccccc2)CC1 | inactive
67 | CCCC(=O)Nc1ccc(Cl)c(NC(=O)c2ccc(Br)o2)c1 | inactive
68 | Cc1cc2oc(=O)cc(CN3CCN(Cc4ccccc4)CC3)c2cc1C | inactive
69 | Cc1cccc(NC(=O)Nc2ccc3c(c2)OCO3)n1 | inactive
70 | OCCC1CN(Cc2ccc3nsnc3c2)CCN1C1CCCC1 (configuration not stated) | -6.69 (active)
71 | Cc1cccn2c(=O)c3cc(C#N)c(=NC(=O)c4cccnc4)n(CC4CCCO4)c3nc12 (configuration not stated) | inactive
72 | O=C(Nc1ccccc1[N+](=O)[O-])C1C(c2ccccc2)=C1c1ccccc1 | inactive
73 | COc1ccc(CNC(=O)C(=O)NCC2OCCN2C(=O)c2ccc(OC)cc2)cc1 (configuration not stated) | inactive
74 | O=C(c1cccc(-n2cccc2)c1)N1CCN(S(=O)(=O)c2ccc(F)cc2)CC1 | -5.32 (active)
75 | CN(C)c1cc(N)c2ccccc2n1 (tested in a mixture with another compound) | -9.26 (active)
76 | COCC(C)NCc1cc(Br)ccc1OC (configuration not stated) | inactive
77 | N=c1c2c(-c3ccccc3)c(-c3ccccc3)n(Cc3ccccc3)c2ncn1CCCO | -7.35 (active)
78 | CCOc1ccc(NC(=O)CSc2nncn2C)cc1 | inactive

Row | Structure (SMILES) | B-score
79 | COc1ccc(NC(=O)CSc2nnc(-c3ccccc3F)n2C2CC2)cc1S(N)(=O)=O | inactive
80 | Cc1ccc2c(c1)N(CC(=O)N1CCCC(C)C1)C(=O)CO2 (configuration not stated) | inactive
81 | CCOCCCNCc1cc(Br)ccc1OCC | inactive
82 | CCOc1ccc(N2CC(C(=O)NCc3ccccn3)CC2=O)cc1 (configuration not stated) | inactive
83 | CC(=O)c1ccc(N2CCN(C(=O)C3CCN(S(=O)(=O)c4ccc5c(c4)CC(C)N5C(=O)C4CC4)CC3)CC2)cc1 (configuration not stated) | inactive
84 | C=CCNC(=O)c1ccccc1NC(=O)c1ccc(Cl)c(S(=O)(=O)Nc2cccc(C)c2C)c1 | inactive
85 | COc1ccc(OC)c(C(=O)c2ccc(C(=O)N3CCN(Cc4csc(C)n4)CC3)cc2)c1 | inactive
86 | CC(=O)OC(C(=O)NC1CCCCC1)c1ccccc1 (configuration not stated) | inactive
87 | CC(C)(C)NCc1cc(Br)ccc1OC1CCCC1 | -6.86 (active)
88 | CC(NC(=O)c1ccc(N2CCNCC2)c([N+](=O)[O-])c1)C12CC3CC(CC(C3)C1)C2 (configuration not stated) | inactive
89 | CCOC(=O)c1cc(NC(=O)c2ccc(Cl)cc2)c(=O)oc1-c1ccccc1 | inactive
90 | Cc1ccc(C(=O)Oc2ccc(C(=S)N3CCOCC3)cc2)cc1 | inactive
91 | CCOc1ccc2nc(N(CCCN(C)C)C(=O)c3ccc(C(=O)c4ccccc4)cc3)sc2c1 | inactive
92 | CC(C)C(c1nnnn1CCc1ccccc1)N1CCN(C(=O)c2ccco2)CC1 (configuration not stated) | -6.03 (active)
93 | Cc1onc(C(=O)NN)c1C(=O)N1CCN(C(c2ccccc2)c2ccccc2)CC1 | inactive
94 | O=C1CN(C(=O)c2ccccc2F)C(c2ccc(F)cc2)c2cc(F)ccc2N1 (configuration not stated) | -5.3 (active)
95 | Cn1nnnc1SCC(=O)N1CCN(C(c2ccccc2)c2ccccc2)CC1 | inactive
96 | Cc1cc(C)c2nc3nc(C)cc(C)c3c(N)c2c1 | -5.04 (active)
97 | CCCc1cc(=S)n2c([nH]c3ccccc32)c1C#N | -12.9 (active)
98 | O=C(CNCCC1=CCCCC1)Nc1ccccc1N1CCCCCC1 | inactive
99 | Cc1cc(Nc2ccc(N3CCOCC3)cc2)c2cccc(C)c2n1 | -7.55 (active)
100 | O=C(CSc1nnc(SCc2ccc(Cl)cc2)s1)N/N=C/c1ccccc1Cl | inactive
101 | O=C(Nc1ccc(OCC(=O)N2CCOCC2)cc1)c1cc(F)c(F)cc1Cl | inactive
102 | NS(=O)(=O)c1ccc(CCNC(=O)CCCn2c(SCC(=O)N3CCCC3)nc3ccsc3c2=O)cc1 | inactive
